Results: PubChem BioAssay (NCATS)
Records with an inconclusive call do not appear. Activity calls are given as the source filed them. Unless noted, the call rests on the fitted dose curve.

Columns and labels:
[1] = P-glycoprotein substrates identified in KB-8-5-11 adenocarcinoma cell line, qHTS therapeutic library screen (AID 1346987; active means well fitted inhibition curve with a large enough effect; further: nearly all actives have a fitted effect of over 65% in size)
In short: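 KB-8-5-11, a colchicine-selected P-gp-overexpressing KB-3-1 subline, was grown without colchicine for the assay. Cells were seeded at 500 cells/well, dosed in concentration-response and incubated 72 h at 37 degree C, 5% CO2. Viability was read by CellTiter-Glo luminescence.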

[2] = target: Atrial natriuretic peptide receptor 1 (Homo sapiens) (UniProt P16066); assay: Natriuretic polypeptide receptor (hNpr1) antagonism - Pilot screen (AID 1347049);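 further: agonist-evoked cGMP luminescence read 20 min after hNppA addition; series mostly up to about 58 µM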
In short: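 HEK293 cells co-expressing hNpr1 and the GloSensor pGS-40F cGMP luciferase sensor were preloaded with 2% GloSensor reagent for 2 h. Compounds were added for 30 min at room temperature, then cells were stimulated with 0.1 nM hNppA for 20 min before luminescence readout.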

[3] = target: Atrial natriuretic peptide receptor 2 (Homo sapiens) (UniProt P20594); assay: Natriuretic polypeptide receptor (hNpr2) antagonism - Pilot subtype selectivity assay (AID 1347050)
In short: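 cGMP-sensor HEK293/hNpr2 cells; 2% GloSensor reagent 2 h RT; compounds 30 min; baseline luminescence read; 1 nM hNppC agonist 20 min RT; final luminescence read by CCD camera. Antagonism = reduced post-agonist signal.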

[4] = Natriuretic polypeptide receptor (hNpr1) antagonism - Pilot counterscreen GloSensor control cell line (AID 1347045); further: series mostly up to about 38 µM
In short: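 HEK293 cGMP GloSensor cells preloaded 2 h with 2% GloSensor reagent, then compound 30 min before baseline luminescence read. Stimulated with 50 uM sodium nitroprusside, 20 min at room temperature, then read again; counterscreen for Npr1 antagonism.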

Measured: Potency

Atrial natriuretic peptide receptor 1 (Homo sapiens), sequence (P16066 whole entry, looked up): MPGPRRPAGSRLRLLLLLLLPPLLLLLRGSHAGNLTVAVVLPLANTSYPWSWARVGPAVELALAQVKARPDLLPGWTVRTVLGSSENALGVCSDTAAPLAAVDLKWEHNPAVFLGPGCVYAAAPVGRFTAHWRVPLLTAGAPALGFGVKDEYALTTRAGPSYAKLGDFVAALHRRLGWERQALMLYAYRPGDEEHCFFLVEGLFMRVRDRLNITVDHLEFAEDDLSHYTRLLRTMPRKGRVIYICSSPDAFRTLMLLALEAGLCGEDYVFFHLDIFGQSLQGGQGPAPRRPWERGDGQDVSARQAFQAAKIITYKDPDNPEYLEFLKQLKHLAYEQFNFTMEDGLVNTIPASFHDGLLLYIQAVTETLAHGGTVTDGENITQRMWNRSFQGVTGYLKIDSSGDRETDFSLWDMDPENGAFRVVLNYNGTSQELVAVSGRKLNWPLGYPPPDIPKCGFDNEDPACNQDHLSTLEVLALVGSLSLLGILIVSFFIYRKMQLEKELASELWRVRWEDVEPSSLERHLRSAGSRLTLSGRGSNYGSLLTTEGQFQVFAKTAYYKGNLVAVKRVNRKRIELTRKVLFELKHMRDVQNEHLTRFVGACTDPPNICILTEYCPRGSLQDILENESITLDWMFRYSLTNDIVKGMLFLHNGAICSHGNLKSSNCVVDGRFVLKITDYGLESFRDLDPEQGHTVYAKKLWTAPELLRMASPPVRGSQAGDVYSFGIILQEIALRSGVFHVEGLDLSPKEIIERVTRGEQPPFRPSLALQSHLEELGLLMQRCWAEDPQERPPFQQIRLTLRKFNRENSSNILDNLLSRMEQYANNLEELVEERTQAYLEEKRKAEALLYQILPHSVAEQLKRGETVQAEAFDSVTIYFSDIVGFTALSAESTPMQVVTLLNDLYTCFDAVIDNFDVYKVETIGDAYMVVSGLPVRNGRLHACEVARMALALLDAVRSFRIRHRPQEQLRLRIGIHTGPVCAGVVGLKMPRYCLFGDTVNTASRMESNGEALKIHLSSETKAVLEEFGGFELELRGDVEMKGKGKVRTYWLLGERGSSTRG
Atrial natriuretic peptide receptor 2 (Homo sapiens), sequence (P20594 whole entry, looked up): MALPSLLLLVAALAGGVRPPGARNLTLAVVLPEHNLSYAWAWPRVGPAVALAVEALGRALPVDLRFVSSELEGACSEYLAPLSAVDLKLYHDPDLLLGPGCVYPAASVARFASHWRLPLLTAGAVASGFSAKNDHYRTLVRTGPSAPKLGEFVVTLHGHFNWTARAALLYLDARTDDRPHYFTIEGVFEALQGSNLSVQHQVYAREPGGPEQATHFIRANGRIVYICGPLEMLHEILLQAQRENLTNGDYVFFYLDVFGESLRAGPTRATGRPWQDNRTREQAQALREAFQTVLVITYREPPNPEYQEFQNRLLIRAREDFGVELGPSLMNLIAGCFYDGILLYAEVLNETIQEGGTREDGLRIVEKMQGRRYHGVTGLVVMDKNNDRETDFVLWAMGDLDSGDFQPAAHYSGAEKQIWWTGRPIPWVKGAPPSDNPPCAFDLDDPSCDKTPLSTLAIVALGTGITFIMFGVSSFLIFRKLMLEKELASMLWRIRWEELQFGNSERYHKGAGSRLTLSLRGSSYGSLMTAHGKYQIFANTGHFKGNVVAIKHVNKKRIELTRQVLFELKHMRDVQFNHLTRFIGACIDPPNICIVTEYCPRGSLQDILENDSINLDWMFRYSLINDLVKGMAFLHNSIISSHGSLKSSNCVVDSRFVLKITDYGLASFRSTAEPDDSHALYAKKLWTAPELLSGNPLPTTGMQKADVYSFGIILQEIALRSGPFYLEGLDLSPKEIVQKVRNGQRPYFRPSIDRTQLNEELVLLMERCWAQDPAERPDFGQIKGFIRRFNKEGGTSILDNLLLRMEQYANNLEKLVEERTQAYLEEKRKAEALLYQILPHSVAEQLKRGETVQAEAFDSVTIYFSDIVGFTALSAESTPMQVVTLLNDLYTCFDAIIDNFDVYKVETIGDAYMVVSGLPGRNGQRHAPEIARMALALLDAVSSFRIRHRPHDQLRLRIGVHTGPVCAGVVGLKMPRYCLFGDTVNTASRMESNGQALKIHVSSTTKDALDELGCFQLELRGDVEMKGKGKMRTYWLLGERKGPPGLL

COc1cc(Oc2ccnc3cc(OC)c(OC)cc23)ccc1NC(=O)NC(C)c1nccs1 (stereo not given)
inactive: [1]

NNCCc1ccccc1
inactive: [1] | [2] | [3]

CC(=O)Oc1ccccc1C(=O)O
inactive: all assays above

CC(C)(C)NCC(O)c1ccc(O)c(CO)c1 (stereo not given)
inactive: all assays above

NC[C@H](O)c1ccc(O)c(O)c1
inactive: [4] | [2] | [3]
